From PubChem BioAssay
KCNQ2 inh = KCNQ2 (rat) channel inhibition; B-score at 10 µM; AID 2156; CHO-K1 KCNQ2, FluxOR thallium flux, 20 min; hits give low values; O88943; 310,000 compounds, 1.1% hits;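 active = fluorescence ratio B-score at most minus 3 library SDs, with starting brightness B-score within 2 library SDs, cut at about -5.5 in these data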
Target sequence (O88943 whole entry, looked up): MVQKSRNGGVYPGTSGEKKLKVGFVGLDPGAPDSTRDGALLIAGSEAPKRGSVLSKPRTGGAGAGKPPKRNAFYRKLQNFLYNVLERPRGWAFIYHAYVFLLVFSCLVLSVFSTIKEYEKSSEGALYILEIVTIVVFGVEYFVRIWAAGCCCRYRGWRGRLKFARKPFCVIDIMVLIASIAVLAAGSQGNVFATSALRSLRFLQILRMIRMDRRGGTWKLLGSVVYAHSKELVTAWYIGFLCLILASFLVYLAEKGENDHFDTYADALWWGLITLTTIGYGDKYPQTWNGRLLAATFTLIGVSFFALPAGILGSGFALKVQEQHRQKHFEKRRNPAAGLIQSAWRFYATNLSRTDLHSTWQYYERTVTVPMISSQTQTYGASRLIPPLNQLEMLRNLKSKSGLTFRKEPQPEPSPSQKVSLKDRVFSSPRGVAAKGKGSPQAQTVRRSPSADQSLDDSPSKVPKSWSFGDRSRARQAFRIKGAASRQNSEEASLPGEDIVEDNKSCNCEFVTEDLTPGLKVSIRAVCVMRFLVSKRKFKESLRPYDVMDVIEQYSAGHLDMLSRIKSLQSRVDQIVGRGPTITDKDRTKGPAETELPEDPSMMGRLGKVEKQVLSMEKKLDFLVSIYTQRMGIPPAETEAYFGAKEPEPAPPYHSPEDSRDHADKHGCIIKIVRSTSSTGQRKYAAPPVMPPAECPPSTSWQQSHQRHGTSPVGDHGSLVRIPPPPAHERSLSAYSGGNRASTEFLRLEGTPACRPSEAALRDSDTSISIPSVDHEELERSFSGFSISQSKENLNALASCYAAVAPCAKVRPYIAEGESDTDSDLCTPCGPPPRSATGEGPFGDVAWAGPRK
KCNQ2 pot = enhances the rat KCNQ2 potassium channel. O88943. CHO-K1 KCNQ2, FluxOR thallium flux fluorescence; hits give high values. B-score at 10 µM. 310,000 compounds, 0.54% hits. AID 2239;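 active = fluorescence ratio B-score at least 3 SD of library B-scores, with initial fluorescence B-score within 3 of them, cut at about 5.3 in these data; same plate scores as AID 2156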;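 note: B-score of peak minus minimum over baseline fluorescence ratio after K+ and Tl+ stimulus; positive B-score means potentiation of KCNQ2 with more thallium influx and brighter signal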
* = called active by the depositor; i = inactive; · = no result shown. In the library only some 1.6% were active in any assay of this set; here they are far more common.

SMILES	KCNQ2 inh	KCNQ2 pot
Oc1cc2c(cc1CN1CCN(c3cccc(C(F)(F)F)c3)CC1)CCC2	-7.26*	-7.26
COc1ccccc1NS(=O)(=O)c1cccc(C(=O)NCc2ccncc2)c1	i	·
COc1ccc(Cn2ccnc2SCC(=O)NC2CCCC2)cc1	i	·
CC(c1nnnn1C(C)(C)C)N(Cc1cccnc1)Cc1ccccc1Cl (centres undefined)	i	·
S=C(NCc1ccco1)N1CCN(c2ccccc2Cl)CC1	-5.8*	-5.8
O=C(CSc1nnc(Cc2cccs2)n1CCc1ccccc1)N1CCCc2ccccc21	-6.47*	-6.47
O=[N+]([O-])c1cnc(Sc2ccncn2)s1	i	·
O=C(Oc1ccc(C(=S)N2CCOCC2)cc1Br)c1ccccc1F	i	·
CC12CCC(C(=Nc3ccc(N=C4C(=O)C5(C)CCC4C5(C)C)cc3)C1=O)C2(C)C	i	·
C=CCn1c(SCc2c(C)noc2C)nc2sc(C)c(C)c2c1=O	-6.52*	-6.52
CCOC(=O)c1ccc(NC(=O)CCc2ccc(CC)o2)cc1	i	·
S=C(Nc1ccccc1Cl)N1CCCC(c2ccccc2)=N1	-6.51*	-6.51
CC(=O)Nc1ccc(S(=O)(=O)N(C#N)c2nc(N(C)C)nc(N(C)C)n2)cc1	i	·
Cc1ccc(-c2ocnc2C(=O)Nc2ccccc2C(=O)N2CCCC2)cc1	i	0.17
Cc1cccc(NC(=O)CCC(=O)N/N=C/c2ccco2)c1	i	·
Cc1ccc(C)c(NC(=O)COc2cccc3c2CCN(Cc2ccccc2C)C3=O)c1	i	·
CC(C(=O)NCc1ccc(Cl)cc1)n1cccc1C(=O)c1ccccc1 (centres undefined)	i	0.08
O=C(NC(=S)Nc1ccccc1N1CCOCC1)c1ccc(-c2ccccc2F)o1	i	0.46
O=C(CSCc1c(F)cccc1Cl)NCCSCc1ccco1	i	·
CCOC(=O)C1=NN(C(=O)c2cccc(Br)c2)C(O)(C(C)(C)C)C1 (centres undefined)	i	21.7*
Cc1nn(Cc2ccccc2)c(Cl)c1C(=O)OCc1nnc(-c2ccccc2)o1	i	0.79
Cc1ccc(C)c(N=Nc2ccc(O)c3ncccc23)c1	i	2.4
COc1ccc(OCCNC(=S)Nc2cccc3ccccc23)cc1	-6.24*	-6.24
COc1ccc(CN(C)C(=O)c2cc(-c3ccccc3)nc3ccc(C)cc23)c(OC)c1OC	-5.7*	-5.7
COC(=O)COc1c(Cl)cc(Cl)c2ccc(C)nc12	i	·
SMILES	KCNQ2 inh	KCNQ2 pot
CCc1nn(CC(=O)NCc2cccnc2)c(=O)c2cc3occc3n12	i	·
CN(/N=C/c1cc(Br)cc(Br)c1O)c1ccccc1	i	·
CCC1CCCCN1C(=O)C1CC(c2cc(Cl)c(OC)cc2OC)=NO1 (centres undefined)	-6.23*	-6.23
CC(C)CC(COCc1ccc(F)cc1)N1CCN(C(=O)c2cccc(C(F)(F)F)c2)CCC1=O (centres undefined)	-6.06*	-6.06
Cc1c(C(=O)N2CCCCC2)c(S(=O)(=O)N2c3ccccc3CC2C)c(C)n1C (centres undefined)	i	0.4
CCOc1cc(N2CCOCC2)c(OCC)cc1NC(=O)CN1C(=O)NC(Cc2ccccc2)C1=O (centres undefined)	i	·
CC(=O)c1ccc(N(C(=O)Cc2c[nH]c3ccccc23)C(C(=O)NC2CCCCC2)c2cccs2)cc1 (centres undefined)	i	·
C#CCN(C)Cc1ccccc1	i	·
CCOC(=O)c1c(C)[nH]c(C)c1S(=O)(=O)NCCc1ccco1	i	·
Cc1cccc2cc(C#N)c(SCC(=O)N3CC(=O)Nc4ccccc43)nc12	i	0.49
CC(NC(=O)C1CCN(S(=O)(=O)c2cccc3nonc23)CC1)c1ccccc1 (centres undefined)	i	0.7
COc1ccc(NC(=O)C(C)N2C(=O)c3ccccc3C2=O)c(OC)c1 (centres undefined)	i	·
COc1ccccc1OCC(=O)NCCSCc1ccc(Cl)cc1	-5.63*	-5.63
COc1ccc2nc3oc(C(=O)N4CCN(c5cccc(Cl)c5)CC4)cc3cc2c1	-5.75*	-5.75
O=c1c(C=NCCN2CCNCC2)c(-c2ccccc2)[nH]n1-c1ccc([N+](=O)[O-])cc1	-7.04*	-7.04
COc1ccc(-c2csc(N3CCN(c4cc(C)nc5ccccc45)CC3)n2)cc1OC	-6.3*	-6.3
O=C(C1=C[C@H](C2CCCCC2)C[C@H](OCc2ccc(CO)cc2)O1)N1CCN(Cc2ccccc2)CC1	-6.71*	-6.71
C=CCn1c(O)c(N=NC(=S)Nc2ccc(OC)cc2)c2ccccc21	i	3.98
CCc1ccc(Sc2cc(C(=O)NCCN3CCOCC3)c3ccccc3n2)cc1	-5.65*	-5.65
CCOc1ccccc1N(C(=O)c1ccccc1Cl)C1=NC(C)(C)CS1	i	·
COc1ccc(N=C2S/C(=C\c3ccc(Cl)c([N+](=O)[O-])c3)C(=O)N2CCN(C)C)cc1	-5.63*	-5.63
COc1cc(/C=C(/C(=O)c2cccs2)c2nc3ccccc3[nH]2)cc(OC)c1O	-6.06*	-6.06
CC(Oc1ccccc1F)C(=O)NNC(=O)CC(C)c1ccccc1 (centres undefined)	i	1.63
Cc1cc(N2CCN(c3cccc(C)c3C)CC2)nc(-c2ccccc2)n1	i	·
O=C1c2ccccc2C(=O)N1CC1c2ccccc2CCN1C(=O)CN1CCOCC1 (centres undefined)	i	·
SMILES	KCNQ2 inh	KCNQ2 pot
COC(=O)c1ccc(CC(=O)c2ccc(O)cc2O)o1	-5.83*	-5.83
S=c1[nH]nc(COc2ccccc2)n1/N=C/c1ccc(Cl)c(Cl)c1	i	·
Nc1cc(=O)nc(SCC(=O)N2CCN(c3ccccc3)CC2)n1-c1ccc(F)cc1	i	0.2
O=C1CC(=C(c2ccccc2)c2ccccc2)C(=O)N1CCN1CCN(c2cccc(Cl)c2)CC1	-5.63*	-5.63
CCCCCN1CC(=O)N2Cc3[nH]c4ccccc4c3C[C@H]2C1=O	i	·
COc1ccc(-n2c(COc3ccc4ccccc4c3)nnc2SCC(=O)NCc2ccco2)cc1	i	1.05
Cc1ccc(C)c(NC(=S)/C(=C(\[O-])c2ccc(Cl)s2)[n+]2ccccc2)c1	i	0.75
Cc1c(NC(=O)COC(=O)c2cc(-c3cccc4ccccc34)nc3ccccc23)c(=O)n(-c2ccccc2)n1C	i	·
O=C(Nc1cccc(N=Cc2cc(Cl)cc(Br)c2O)c1)c1ccco1	i	10.1*
Cc1cc2c(n1-c1ccc(C(=O)O)cc1)CCCCC2	i	0.81
CC1CCc2c(sc3nn[nH]c(=O)c23)C1 (centres undefined)	i	0.14
COc1ccc(-c2sc(C(=O)c3ccc(Cl)cc3Cl)cc2CC(=O)O)cc1	i	·
O=Cc1ccc(O)c2ncccc12	i	7.17*
CC(C)(C)c1ccc(S(=O)(=O)/N=C2\C=C(NS(=O)(=O)c3ccccc3)C(=O)c3ccccc32)cc1	-6.06*	-6.06
CCN(CC)CCCNC(=O)c1ccc(N2CCCCC2)c(NS(=O)(=O)c2ccc(C)cc2)c1	i	·
CCOc1cc(/C=N/Nc2nc(N3CCCC3)nc(N3CCCC3)n2)ccc1O	-8.35*	-8.35
Cc1oc2ccccc2c1CC(=O)NCCCN(C)C	i	0.78
COc1ccccc1CNC(=O)C(C)n1cccc1C(=O)c1ccccc1 (centres undefined)	-5.71*	-5.71
Cc1ccc2c(Cl)cc(Cl)c(OCC(=O)NC(C)(C)C)c2n1	-7.05*	-7.05
CCOc1ccc(/C=C2\SC(=S)NC2=O)cc1OC	i	3.8
O=C(c1cccnc1)c1ncc(C(F)(F)F)cc1Cl	i	·
COc1cccc(CN(C)C(=O)c2cc(-c3ccc(F)cc3)nc3ccccc23)c1	i	·
CCSC(=Nc1ccccc1)N1CCOCC1	i	·
